This is a sample that favours compounds with a hit; in the whole collection about 27% have one here.
CYP2C9 act: activators of human CYP2C9. P11712. actives 1.4% (n = 96,000). activation factor at 5 µM. recombinant CYP2C9, luciferin-H conversion, luminescence; active compounds read high; factor 1 = untreated enzyme, 0 = blocked. AID 1024;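 active means activation factor of 2 or more for CYP2C9 at a 5 µM dose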;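 further: 0 = sulfaphenazole-blocked wells and 1 = vehicle-only wells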
Target sequence (P11712 whole entry, looked up): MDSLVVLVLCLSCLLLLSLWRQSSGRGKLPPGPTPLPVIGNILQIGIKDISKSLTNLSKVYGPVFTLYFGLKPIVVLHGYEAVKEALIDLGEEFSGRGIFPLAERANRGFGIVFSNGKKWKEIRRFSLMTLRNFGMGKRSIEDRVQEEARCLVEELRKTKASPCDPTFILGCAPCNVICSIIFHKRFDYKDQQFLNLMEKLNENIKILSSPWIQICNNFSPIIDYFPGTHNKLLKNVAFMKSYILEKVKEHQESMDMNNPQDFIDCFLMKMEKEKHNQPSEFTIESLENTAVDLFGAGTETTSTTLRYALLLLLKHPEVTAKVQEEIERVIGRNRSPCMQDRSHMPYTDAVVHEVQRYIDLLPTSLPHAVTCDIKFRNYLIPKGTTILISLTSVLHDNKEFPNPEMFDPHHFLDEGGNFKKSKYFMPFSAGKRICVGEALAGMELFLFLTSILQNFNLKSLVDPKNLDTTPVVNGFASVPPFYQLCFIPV
Cav32 inh: human Cav3.2 channel inhibition, primary screen; actives 4% (n = 100,000); B-score at 10 µM; O95180; Cav3.2-expressing cells, Fluo-4 calcium fluorescence FDSS; active compounds read low; AID 449739;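 active means single-dose well whose peak fluorescence ratio is a statistical outlier from its plate by either plate-standardised score or position-corrected B-score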
CYP2C9 inhib: blocks human cytochrome P450 2C9; P11712; AID 777; inhibition, % at 5 µM; CYP2C9 Supersomes, luciferin-H conversion, luminescence; actives 20% (n = 96,000);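 active means blocking of liver enzyme CYP2C9 beyond about 50% at 5 µM, limit read from the data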
CYP2C19 activ: cytochrome P450 2C19 (human) activation; activation factor at 5 µM; recombinant CYP2C19, luciferin-H EGE luminescence; active compounds read high; 0 = fully inhibited enzyme, 1 = untreated enzyme; P33261; 96,000 tested, under 10 active; AID 1025;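 active means activation factor of at least 2 at 5 µM in the primary screen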;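 further: 0 = wells with 2.5 mM tranylcypromine and 1 = vehicle-only wells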
CYP2C19 inh: human CYP2C19 inhibition; CYP2C19 Supersomes, luciferin-H EGE luminescence, 30 min; inhibition, % at 5 µM; actives 21% (n = 96,000);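 active means CYP2C19 inhibition above a set limit at 5 µM in the primary screen, cut at about 50% in these data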;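 further: plate controls were negative control wells for no effect and 2.5 mM tranylcypromine positive control for full effect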
Starred values were filed as active, the others as inactive; . = no result given.

SMILES | CYP2C9 act | Cav32 inh | CYP2C9 inhib | CYP2C19 activ | CYP2C19 inh
N=C1/C(=C/c2cccs2)C(=O)N=C2SN=C(SCc3ccccc3)N12 | 0.1 | -7.7* | 93* | 0.9 | 11
COc1ccccc1NC(=O)C1=C(C)Nc2nc(-c3cccs3)nn2C1c1cccc(O)c1 (configuration not stated) | 0.3 | . | 70* | 0.7 | 33
Cc1ccccc1NC(=O)c1ccc(C)c(S(=O)(=O)Nc2ccccn2)c1 | 0.9 | 0.32 | 8 | 1 | 4
Cc1ccc2cc(CNC(C)C)c(=O)[nH]c2c1 | 1 | -0.041 | 4 | 1 | 4
COc1ccc(-c2cc(=Nc3ccc(C)cc3)c3ccccc3o2)cc1 | 0.5 | -0.75 | 53* | 0.7 | 34
C/C=C(\C)C(=O)Nc1cccc(C2=NOC3(C2)C[C@H](C(N)=O)N(C(=O)C(c2ccccc2)c2ccccc2)C3)c1 (some centres not stated) | . | -2.5 | . | . | .
Cc1cc(OCC(=O)Nc2ccc(F)c(F)c2)nc(C(C)C)n1 | 0.8 | 0.56 | 17 | 0.3 | 73*
O=C(O)c1sccc1SCc1ccc(Cl)cc1Cl | 0.5 | . | 54* | 1 | -4
COc1ccc(N2CCN(CC(O)c3c[nH]c4ccc(OC)cc34)CC2C)cc1 (configuration not stated) | 0.7 | . | 28 | 0.8 | 22
Cc1nn(C)c(C)c1/C=N/N=C1\CCC2C3CCc4cc(O)ccc4C3CCC12C (configuration not stated) | 0.7 | . | 29 | 0.6 | 43
COc1ccc(S(=O)(=O)N(C)c2ccc(C(N)=O)cc2)cc1 | 0.5 | 0.41 | 50 | 0.6 | 44
Cc1cccc(N2CCN(C(=O)c3ccc(N4CCCC4=O)cc3)CC2C)c1 (configuration not stated) | 0.7 | -1.4 | 29 | 0.4 | 56*
CCCC(=O)Nc1nc2ccc(OCC)cc2s1 | 0.8 | -0.43 | 23 | 0.8 | 16
CN(Cc1cccs1)C(=O)CSc1nnnn1C | 1.1 | 0.38 | -12 | 0.7 | 28
C#CCOCCOCCOCCNc1nc(N2CCN(C(=O)C([C@@H](C)CC)n3cc(C(N)COC(=O)C(F)(F)F)nn3)CC2)nc(N2CCN(C(=O)[C@H](CCC(=O)O)n3cc(C(N)CC(C)C)nn3)CC2)n1 (some centres not stated) | . | 0.64 | . | . | .
Cc1ccc(-c2nnc(N3CCN(C(=O)c4ccco4)CC3)c3ccccc23)cc1 | 0.2 | 0.0084 | 76* | 0.3 | 68*
CCOC(=O)C[C@H]1c2ccccc2S(=O)(=O)N1C1CC1 | . | 0.55 | . | . | .
O=S(=O)(c1cc(Cl)ccc1Cl)N1CC2CCCN2c2ccc(C(F)(F)F)cc21 (configuration not stated) | 0.2 | -1.6 | 82* | 0.8 | 17
Cn1c(CCNC(=O)c2ccccc2F)nnc1SCc1nc2ccccc2c(=O)[nH]1 | 0.4 | 0.39 | 64* | 1.1 | -12
Cc1oc(-c2ccc(Cl)cc2)nc1CN1CCC(C(=O)NCc2ccco2)CC1 | 1.3 | -2.9 | -34 | 1.1 | -7
COc1ccc(Cl)cc1C(=O)Nc1ccc(NC(=O)c2ccco2)cc1 | 0.6 | -0.077 | 38 | 1 | 4
CC(CCc1ccccc1)NC(=O)C1CCN(S(=O)(=O)c2cnc[nH]2)CC1 (configuration not stated) | 0.1 | 0.45 | 93* | 0.3 | 75*
CCOC(=O)c1c(NC(=O)CCc2ccc(CC)o2)sc(C)c1C | 1.1 | -4.5* | -6 | 1 | 4
CC(C)C1CC(c2csc(N)n2)CCO1 (configuration not stated) | 0.9 | 0.033 | 15 | 0.6 | 38
CCCN(CCC)C(=O)CC(c1ccccc1)c1cc(Br)ccc1O (configuration not stated) | 0.6 | -3 | 42 | 0.6 | 43
SMILES | CYP2C9 act | Cav32 inh | CYP2C9 inhib | CYP2C19 activ | CYP2C19 inh
CCCC(=O)OCC(=O)Nc1ccc(OC(F)F)cc1 | 0.5 | 0.31 | 47 | 0.4 | 59*
O=C1c2ccccc2C(=O)N1Cc1nc2ccccc2c(=O)n1CCCn1ccnc1 | 0.1 | 0.49 | 92* | 0.1 | 88*
CC(=O)c1ccc(NS(=O)(=O)c2cccc(C)c2)cc1 | 0 | -0.12 | 95* | 0 | 99*
CCOC(=O)c1ccccc1NC(=O)CSc1ccccc1 | . | -2 | . | . | .
Cc1ccc(Cn2nnc3c(=O)n(Cc4cc(C)ccc4C)cnc32)cc1 | . | -0.57 | . | . | .
CC1=C(CC(=O)c2ccccc2)C(=O)c2ccccc2C1=O | 0.3 | . | 68* | 0.4 | 63*
Cc1ccc(NC(=O)NC2(C(=O)NCc3ccco3)CCCCC2)cc1 | 0.5 | 1 | 54* | 0.1 | 93*
O=c1cc(CN2CCN(S(=O)(=O)c3ccc4c(c3)OCCO4)CC2)c2ccc(O)cc2o1 | 0.3 | 0.028 | 66* | 1.1 | -10
Cc1cc(=O)oc2cc(OCC3CC(c4ccc(Br)cc4)=NO3)ccc12 (configuration not stated) | 0.7 | -0.82 | 30 | 0.8 | 24
Nc1nc(SCC(=O)C23CC4CC(CC(C4)C2)C3)n[nH]1 | 0.5 | -1.3 | 53* | 0.6 | 45
Cc1ccc(S(=O)(=O)NC(C)(C)CSc2nncn2N)cc1 | 1.1 | 1.5 | -10 | 0.4 | 59*
CN1CC=C2C(C#N)=C(N)C(C#N)(C#N)C(c3cccc(Cl)c3Cl)C2C1 (configuration not stated) | 0.1 | -0.24 | 91* | 0.1 | 93*
COc1cc(OC)c(OC)cc1CNCCNC(=O)c1nonc1N | 1 | 0.32 | -3 | 0.8 | 20
O=C(Nc1ccc(NC(=O)c2sc3ccccc3c2Cl)cc1Cl)c1ccco1 | 1.1 | . | -9 | 0.8 | 22
O=C(NCCCN1CCN(c2cccc(Cl)c2)CC1)C1CCC(=O)N1Cc1ccccc1Cl (configuration not stated) | 0.9 | . | 11 | 0.9 | 13
N#Cc1cccc(C(c2nnnn2CCc2ccccc2)N2CCN(C3CCCCC3)CC2)c1 (configuration not stated) | 1 | 1.2 | -5 | 0.9 | 8
COc1ccc(C2=NOC(Cn3c(Cc4ccc(Cl)cc4)nc4c3c(=O)n(C)c(=O)n4C)C2)cc1 (configuration not stated) | 0.2 | -0.73 | 82* | 0.3 | 74*
O=C(CCCSc1nc2ccccc2s1)NC1=NCCS1 | 1.5 | -0.58 | -47 | 0.2 | 83*
Cc1ccc(C=C2C(=O)c3ccccc3C2=O)s1 | 0.5 | -0.52 | 48 | 0.9 | 13
CCCn1nnnc1SCC(=O)NCc1ccc(OC)cc1 | 1.1 | 0.54 | -14 | 0.8 | 20
C/C=C/C=C\C(=O)Nc1cccc(C2=NOC3(C2)C[C@H](C(N)=O)N(C(=O)/C=C/C)C3)c1 (some centres not stated) | . | 0.11 | . | . | .
Cn1c(=O)[nH]c(=O)c2c1nc(CN1CCN(c3cccc(Cl)c3)CC1)n2CCc1ccccc1 | 0.8 | -1.4 | 23 | 0.9 | 12
